High-throughput results as filed in PubChem BioAssay.
A selection: hits, their analogues and other compounds. The true share with any hit is near 19%.
TDP1 cell CPT = growth inhibition of DT40 Tdp1-/-;hTDP1 cells with camptothecin (screen for TDP1 inhibitors); Potency, µM (series often up to 46.2 µM), without a hit: at the highest dose activity change, negative = growth inhibition, hits mostly inhibitors; AID 686979; chicken DT40 Tdp1-/-;hTDP1 cells + 20 nM CPT, ATP luminescence, 48 h; 420,000 tested, 12% active; also: potency is read from the fitted curve at half-maximal effect; % is scaled to controls: 0 for no effect and ±100 for the full control effect; nearly all actives have a fitted effect of over 55% in size
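Chicken DT40 Tdp1-/- cells complemented with human TDP1, 400 cells/well, exposed to compounds plus 20 nM camptothecin for at least 48 h at 37 C; viability read as ATP content by CellTiter-Glo luminescence.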
SW480 rerep = DNA re-replication induction in SW480 cells; AID 624297; SW480 DNA re-replication, Hoechst DNA content imaging, 48 h; Potency, µM (series often up to 46.1 µM), for the others: at the top dose re-replication activation, most hits filed as activators; 340,000 tested, 1.8% active; also: potency is read from the fitted curve at half-maximal effect; % of control where 0% means no effect; nearly all actives have a fitted effect of over 55% in size
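First, 250 cells per well were seeded. Next, compound or vehicle (23 nL) was pinned in, plates sat 48 hr at 37 C. Finally Hoechst was added for 40 min before fluorescence scanning.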
MCF10A rereplic = DNA re-replication induction in MCF 10a cells | Potency, µM (top dose mostly 46.1 µM), inactives show at the top dose activity, positive = re-replication, hits mostly activators | 350,000 tested, 2.9% active | MCF 10A DNA re-replication, Hoechst nuclear intensity, 48 h | AID 624296; also: potency is read from the fitted curve at half-maximal effect; % of control where 0% means no effect; nearly all actives have a fitted effect of over 50% in size
IL1B secr inh = blocks inflammasome-driven IL-1 beta release. THP-1 LPS/ATP IL-1B secretion, AlphaLISA, 16 h; active compounds read low. activity change, % at 57.5 µM. 360,000 tested, 4.7% active. AID 743279; in the data active = activity change below about -50%; inconclusive = mostly about -30% to -49%; also: % is scaled to controls: 0 for no effect and ±100 for the full control effect
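THP-1 cells pretreated 1 hr with compounds (up to 57.5 uM final), then stimulated with LPS (250 ng/mL final) plus ATP (1.25 mM final); secreted IL-1B measured by AlphaLISA after 16 hr, decreased signal indicating inhibition.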
BCR signal inh = blocks chronic active B-cell receptor signaling. AID 493014. Potency, µM (doses to about 46.1 µM), for the others: at the top dose activity change, negative = inhibition, hits mostly inhibitors. 340,000 tested, 0.05% active. ABC-DLBCL IkBa-CBG/CBR reporter, luminescence ratio, 4 h; active = well fitted inhibition curve with a large enough effect in the signal ratio, with a control signal flat, not every such curve was filed as active; inconclusive = small, poorly fitted or top-dose-only effect, or effect the other way, or a change in a side signal; the % refers to the signal ratio;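 also: potency is read from the fitted curve at half-maximal effect; plate controls were basal doxycycline-induced cells for no effect and cells given 10 µM MG132 for full effect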
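Concentration-response series (up to 46 uM) were applied to TMD8 dual-reporter cells for 4 h at 37C with doxycycline. Green/red ratio, after filter-overlap correction, defined %Activity; red signal alone was normalised to basal cells and zero luminescence.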
TDP1 cell noCPT = qHTS for Inhibitors of human tyrosyl-DNA phosphodiesterase 1 (TDP1): qHTS in cells in absence of CPT | DT40 Tdp1-/- hTDP1 cells, no CPT, ATP luminescence, 48 h | Potency, µM (doses to about 46.2 µM), without a hit: top-dose activity change, negative = growth inhibition, hits mostly inhibitors | 420,000 tested, 15% active; also: potency is read from the fitted curve at half-maximal effect; % is scaled to controls: 0 for no effect and ±100 for the full control effect; nearly all actives have a fitted effect of over 55% in size
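Readout: luminescence from CellTiter-Glo after 30 min in the dark at RT. Cells: DT40 Tdp1-/- with stable hTDP1, 400/well. Exposure: compounds alone, ≥48 hr, 37 °C.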
* marks the source's active call; other numbers are inactive results; ? = inconclusive; . = not tested or not shown; [ ] = remark or other dose. Unless noted, calls follow the shape of the dose curve; as a rule, active = well fitted curve in the direction sought with a large enough effect; inconclusive = small, poorly fitted or top-dose-only effect, or another doubt; inactive = no such curve, though single readings can be large; an effect the other way counts as inactive or inconclusive.

SMILES	TDP1 cell CPT	SW480 rerep	MCF10A rereplic	IL1B secr inh	BCR signal inh	TDP1 cell noCPT
CC(=O)NC1=C(Nc2ccc(N(C)C)cc2)C(=O)c2ccccc2C1=O	13µM*	18%	8%	30	7%	?
CCOC(=O)c1cnc(SC)nc1Sc1cc(Cl)ccc1Cl	21µM*	10%	28%	0	?	18µM*
Cc1cc(SCC(=O)c2cccs2)nc2ccccc12	16µM*	2%	?	39	?	?
O=C(Nc1cccc(-c2cccc(F)c2)c1)C1CCN(Cc2ccc(CO)o2)CC1	?	16µM*	11%	-13	2%	?
O=C(Nc1nc2ccccc2s1)C1CCCO1 (centres undefined)	-11%	0%	-3%	5	?	-7%
COc1ccc(-c2ccc(C(=O)Nc3cccc(N(C)C)c3)c3occc23)c(C)c1	?	.	.	0	.	?
Cc1ccc(-c2nc(S(=O)(=O)c3ccc(C)cc3)c(N3CCN(c4ccccc4)CC3)o2)cc1	-13%	.	.	.	.	?
O=C(NCc1cc(C(F)(F)F)cc(C(F)(F)F)c1)C12CN(Cc3ccccc3)CC1C(c1cccc([N+](=O)[O-])c1)=NO2 (centres undefined)	-15%	5%	?	-23	5%	-15%
CN(C)C(CNc1ncnc2sccc12)c1ccccc1 (centres undefined)	-24%	23%	27%	12	-11%	?
COCCN(CCOC)S(=O)(=O)c1ccc(C(=O)Nc2sc3c(c2C(=O)OC)CCN(C)C3)cc1	-13%	.	.	.	-2%	?
CC(Sc1nnc(NCc2ccccc2)s1)C(=O)Nc1ccc2c(c1)C(=O)c1ccccc1C2=O (centres undefined)	?	1%	7%	-2	?	18µM*
CC(=O)NC1=C(N(C)C2CCS(=O)(=O)C2)C(=O)c2ccccc2C1=O (centres undefined)	8.2µM*	?	?	?	?	9.2µM*
O=C(c1cc(COc2ccc(F)cc2F)on1)N1CC2C[C@@H]3CC1C[C@H](C2)C3	6.5µM*	?	?	-98*	3%	2.6µM*
CCCCCCN1C[C@H](O)[C@@H](n2cc(C3CC3)nn2)C[C@@H]1c1ccc(OC)cc1	?	.	.	-13	.	?
CCN1CCN(S(=O)(=O)c2c(C)[nH]c(C)c2C(=O)N2CCCCC2)CC1	-6%	1%	0%	-8	-2%	12%
CC1=Nc2cc(C(=O)NC3CCCCC3)ccc2Sc2ccc(Cl)cc21	0.82µM*	.	.	.	?	1µM*
CCn1c(=O)n(C)c2c(=O)n(C)c(=O)n(C)c21	3%	-14%	-14%	14	.	-5%
Cc1ccc(-c2cc(C(=O)Nc3sc4c(c3C(=O)NCc3ccco3)CCC4)[nH]n2)c(O)c1	-13%	12%	?	1	-8%	?
COc1ccc(N2CCN(c3ncnc4scc(-c5ccccc5)c34)CC2)cc1	-15%	22%	?	?	?	16µM*
CC(C)CCCCCCNC(=S)Nc1ccc(S(=O)(=O)N2CCOCC2)cc1	16µM*	?	13µM*	-82*	?	13µM*
O=C(c1ccc(Cl)c(S(=O)(=O)N2CCOCC2)c1)N1CCCCCC1	-25%	-3%	?	27	6%	-3%
O=S(=O)(/C=C/C=C/S(=O)(=O)c1ccccc1)c1ccccc1	0.026µM*	?	?	-101*	.	0.046µM*
Cc1ccc(Oc2c(C(N)=O)cc([N+](=O)[O-])cc2[N+](=O)[O-])cc1	5.8µM*	?	?	-85*	?	5.2µM*
CCC(C)c1ccccc1OCCCCN1CCCC1 (centres undefined)	?	0%	?	-6	-14%	?
CC1CC(C)CN(S(=O)(=O)c2ccc(NC(=O)C3CSC4(C)CCC(=O)N34)cc2)C1 (centres undefined)	23µM*	2%	15%	?	-2%	?
SMILES	TDP1 cell CPT	SW480 rerep	MCF10A rereplic	IL1B secr inh	BCR signal inh	TDP1 cell noCPT
O=[N+]([O-])c1ccc(N2CCN(c3ccc(F)cc3)CC2)cc1	-5%	-1%	4%	-24	7%	-12%
Oc1cccc(-c2nnc(-c3cccc(O)c3)nn2)c1	?	6%	-4%	31	.	?
COc1ccc(N2CCN(C(=O)c3cc(=O)c4cc(C)ccc4o3)CC2)cc1	-28%	-12%	11%	-6	0%	?
CCc1nn(CC(=O)N(CC)Cc2ccccc2)c(=O)c2cc3occc3n12	23µM*	.	.	.	.	16µM*
Cc1cccc(NC(=O)c2sc(Cl)nc2C)c1C	-14%	-43%	25%	4	0%	-17%
COc1cc(/C=C(\C#N)C(=O)c2ccc(O)c(O)c2)cc(I)c1O	-9%	12%	1%	44	?	-2%
COc1ccccc1OCCCCN1CCC(C)CC1	3%	1%	-1%	7	2%	-4%
Cc1ccccc1Cn1c([N+](=O)[O-])cnc1C	-5%	17%	1%	24	1%	-12%
COc1ccc(-c2nc(S(=O)(=O)c3ccc(C)cc3)c(N3CCCCC3)o2)cc1	-26%	.	.	.	.	?
Cc1cccc(Nc2nc(-c3ccccc3)c(C(=O)Nc3cccnc3)s2)c1	?	16µM*	23µM*	-61*	?	?
Cc1ccccc1-c1noc(-c2cccnc2N2CCN(c3ccccc3)CC2)n1	-12%	.	.	.	.	?
CN(c1ccccc1)S(=O)(=O)c1ccc(C(=O)NCC(c2ccco2)N2CCCCC2)cc1 (centres undefined)	?	-5%	?	16	6%	15µM*
COc1ccc(OC)c2sc(N(Cc3cccnc3)C(C)=O)nc12	-3%	.	.	.	-2%	1%
Cc1ccc(CC(=O)Nc2ccccc2N2CCOCC2)cc1C	16µM*	-1%	28%	-2	-14%	?
COc1ccc(OC)c(NC(=O)Cn2c(=O)c3cccn3c3ccccc32)c1	?	.	.	.	.	12µM*
Cc1nc(N2CCN(Cc3ccc4c(c3)OCO4)CC2)c2cc(-c3ccccc3)sc2n1	18µM*	?	30%	-62*	2%	23µM*
CCCC(C(=O)Nc1cccc(S(=O)(=O)N2CCCC2)c1)c1ccccc1 (centres undefined)	23µM*	-61%	9%	-9	?	21µM*
O=C(CC1C(=O)OCC2CCCCN21)Nc1ccccc1C(F)(F)F (centres undefined)	2%	7%	?	-7	1%	-14%
COc1ccc(C(N)c2csc(Nc3nncc4ccccc34)n2)cc1 (centres undefined)	?	.	.	-17	.	?
COc1ccccc1CNC(=O)C1CCN(S(=O)(=O)c2c(C)noc2/C=C/c2cccs2)CC1	18µM*	.	.	.	.	18µM*
